Screening results deposited in PubChem by Johns Hopkins Ion Channel Center.
An excerpt weighted towards active compounds, which were near 3.5% of everything screened.
KCNK3 inh = human KCNK3 channel inhibitors, primary screen, CHO cells, FluxOR thallium flux, B-score. Potassium channel subfamily K member 3 (Homo sapiens), O14649. FluxOR fluorescence; active compounds read low. B-score at 10 µM. 340,000 tested, 0.84% active;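 active = B-score under library mean minus 4 SD, starting fluorescence ratio at most library mean plus 5 SD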;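 also: more negative B-score means stronger inhibition of thallium flux through KCNK3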
KCNK9 block = KCNK9 potassium channel inhibitors, primary screen, HEK293 cells, thallium flux; Potassium channel subfamily K member 9 (Homo sapiens), Q9NPC2; FluxOR thallium flux fluorescence; active compounds read low; B-score at 10 µM; 310,000 tested, 1.2% active; AID 488922, 2010;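 active = ratio B-score over 3 SD below the library mean, with starting fluorescence within 5 SD of its mean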;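 also: negative B-score means less thallium flux so channel inhibition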
TMEM16A act = TMEM16A chloride channel activators or potentiators, primary screen, cell-based, HTS. HEK293 TMEM16A/YFP-H148Q/I152L, iodide quench fluorescence; active compounds read low. B-score at 10 µM. 340,000 tested, 0.3% active. AID 623877, 2012;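 active = fluorescence-ratio B-score plate-corrected deviation score at least 3 library SD below zero, with starting fluorescence score within 5 deviations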;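 also: channel opened by trigger with iodide after compound preincubation; score built on the fluorescence ratio of max minus min over baseline; more negative score means more quench and so TMEM16A activation or potentiation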
Target sequence (Q8BHY3 whole entry, looked up): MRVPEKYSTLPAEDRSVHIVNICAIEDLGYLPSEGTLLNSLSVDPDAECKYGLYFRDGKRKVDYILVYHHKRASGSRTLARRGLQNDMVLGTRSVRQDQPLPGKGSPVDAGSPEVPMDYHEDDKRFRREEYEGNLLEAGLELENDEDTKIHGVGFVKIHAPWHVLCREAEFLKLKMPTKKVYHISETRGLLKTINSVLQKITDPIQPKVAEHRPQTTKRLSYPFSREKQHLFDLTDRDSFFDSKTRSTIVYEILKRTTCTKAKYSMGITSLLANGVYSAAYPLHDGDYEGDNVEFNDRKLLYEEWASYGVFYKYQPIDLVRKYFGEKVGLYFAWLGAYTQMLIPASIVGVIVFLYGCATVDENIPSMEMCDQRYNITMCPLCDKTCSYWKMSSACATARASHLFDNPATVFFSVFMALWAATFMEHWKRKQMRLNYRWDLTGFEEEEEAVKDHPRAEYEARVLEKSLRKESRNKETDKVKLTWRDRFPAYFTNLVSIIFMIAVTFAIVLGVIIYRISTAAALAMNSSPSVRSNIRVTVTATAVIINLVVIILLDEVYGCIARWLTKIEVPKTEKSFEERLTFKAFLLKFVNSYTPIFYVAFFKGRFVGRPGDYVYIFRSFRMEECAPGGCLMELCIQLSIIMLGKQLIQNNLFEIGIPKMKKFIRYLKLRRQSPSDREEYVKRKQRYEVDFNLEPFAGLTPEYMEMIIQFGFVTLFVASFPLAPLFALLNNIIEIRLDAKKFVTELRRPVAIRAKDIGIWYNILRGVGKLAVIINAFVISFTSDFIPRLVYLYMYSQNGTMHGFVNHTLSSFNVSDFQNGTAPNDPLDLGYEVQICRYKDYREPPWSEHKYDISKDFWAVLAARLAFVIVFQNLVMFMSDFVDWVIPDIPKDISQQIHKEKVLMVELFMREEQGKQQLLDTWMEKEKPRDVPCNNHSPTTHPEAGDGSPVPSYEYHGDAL
ANO1 block = TMEM16A chloride channel inhibitors, primary screen, cell-based, HTS. Anoctamin-1 (Mus musculus), Q8BHY3. normalized B-score (activity score, 25-100; higher = stronger inhibition) at 10 µM. 310,000 tested, 1.2% active. HEK293 TMEM16A/YFP iodide influx fluorescence, ionomycin;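 active = ratio plate-corrected score three or more library SD toward inhibition, starting fluorescence score within five deviations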;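 also: score derived from kinetic fluorescence span divided by baseline fluorescence per well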
Kir21 inh = inhibitors of mouse Kir2.1 inward-rectifier potassium channel; Inward rectifier potassium channel 2 (Mus musculus), P35561; HEK293-Kir2.1, FluxOR thallium flux fluorescence; active compounds read low; B-score at 10 µM; 310,000 tested, 0.85% active; AID 1672, 2009;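 active = fluorescence ratio B-score at or below minus 3 SD of library scores, with starting-brightness B-score within 2 SD, cut at about -4.2 in these data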;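 also: channel flux triggered by added potassium and thallium sulfate stimulus; B-score of peak minus minimum fluorescence over baseline after thallium stimulus; more negative B-score means stronger Kir2.1 block with less thallium influx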
Numbers stand for hits; - = inactive; . = not tested or not shown.

SMILES	KCNK3 inh	KCNK9 block	TMEM16A act	ANO1 block	Kir21 inh
CCC(Cc1ccccc1)NC(=O)CCc1ccccc1 (configuration not stated)	-	-	-	-	-5.08
CCOc1ccc(S(=O)(=O)NCc2ccc3c(c2)OCO3)cc1C(=O)O	-	-	-	-	-
CCN(CC)CCn1c(=N)n(CC(O)COc2cccc(C)c2)c2ccccc21 (configuration not stated)	-	-	-	-	-7.9
O=C(/C=C/Nc1ccc(Oc2ccccc2)cc1)c1ccco1	-	-	-	-	-
CC12CC3CC(C1)CC(C(=O)NNC(=O)c1ccncc1)(C3)C2	-	.	-	.	.
CC1CCc2cc(F)ccc2N1S(=O)(=O)c1ccc(F)cc1 (configuration not stated)	-	-	-	-	-4.3
O=C(NC1CCN(Cc2ccccc2)CC1)c1ccccc1Cl	-	-	-	-	-
C=C1CCC2[C@](C)(CO[C@@H]3O[C@H](CO)[C@@H](O)[C@H](O)[C@H]3O)CCC[C@@]2(C)[C@@H]1CCC1=CCOC1=O (some centres not stated)	-	.	-	-	.
CCCCNCC#CCOc1cc(C)ccc1C(C)C	-	-	-	-	-4.69
CCN(CC)CCCN(C(=O)c1cccs1)c1nc(-c2ccc(OC)cc2)cs1	-	-	-	-	-
CCOC(=O)c1sc(NC(=O)c2ccc(Cl)s2)cc1C	-	-	-15	-	-
CCCCCCOC(=O)C[N+](C)(C)CCOC1CC2CCC1(C)C2(C)C (configuration not stated)	-	-	-	-	-7.7
CS(=O)(=O)c1ccc(C(=O)OCc2nnc(-c3ccc(Cl)cc3)o2)cc1[N+](=O)[O-]	-	-	-	25	-
O=C(N/N=C/c1cccc(Oc2ccccc2)c1)c1cc[n+]([O-])cc1	-	-	-	-	-
CCc1nn2cc(C(=O)c3cc(Cl)ccc3O)cnc2c1-c1ccc(F)cc1	-	-	-	100	-
O=C(COc1ccc([N+](=O)[O-])cc1Cl)N1CCc2ccccc21	-	.	-	.	.
CCCOc1c(Br)cc(C(=O)OCc2cc(=O)n3ccsc3n2)cc1OC	-	.	-	.	.
CCCc1cc(-c2[nH]ncc2-c2ccc3c(c2)OCCCO3)c(O)cc1O	-	-	-	25	-
CC(C)(C)Nc1c2ccccc2nc2ccccc12	-	-	-	-	-4.5
COc1ccccc1CN1CC(C(=O)NCc2cccnc2)CC1=O (configuration not stated)	-	-	-	-	-
O=C(CSc1c2c(nc3cc(Cl)ccc13)CCCC2)NCc1ccco1	-	-	-	-	-6.5
Cc1cc(NC(=O)CSc2nc3ccccc3c(=O)n2CCCC(=O)NCc2ccccc2)n[nH]1	-	-	-	-	-
CCC1(c2ccccc2)NC(=O)N(CC(=O)N(CC(=O)Nc2ccccc2C(F)(F)F)Cc2ccco2)C1=O (configuration not stated)	-	-	-	-	-
Cc1cc(C)c(NS(=O)(=O)c2cccc3cccnc23)c(C)c1	-	-	-	-	-4.37
COc1cc(CC(=O)N/N=C/c2ccc([N+](=O)[O-])cc2)c([N+](=O)[O-])cc1OC	-	-	-	-	-
SMILES	KCNK3 inh	KCNK9 block	TMEM16A act	ANO1 block	Kir21 inh
Cc1ccc(NC(=O)c2oc3ccccc3c2COC(C)C)cc1S(=O)(=O)N1CCOCC1	-9.4	.	-	.	.
CCOC(=O)Cn1cc(/C=C/[N+](=O)[O-])c2ccccc21	-	-	-	-	-
CCS(=O)(=O)c1nc2ccccc2n1Cc1ccccn1	-	-	-	-	-
Cc1onc(-c2ccccc2)c1C(=O)N(CC(C)C)c1c(N)n(CC(C)C)c(=O)[nH]c1=O	-	.	-	.	.
C=CCc1cc(Cl)ccc1OCCCNCCO	-	-	-	-	-5.4
O=C(N/N=C/c1cccc(Br)c1)c1ccc(Cn2cc(Br)cn2)o1	-	-7.47	-	-	-
O=C(NNC(=S)NC(=O)C12CC3CC(CC(C3)C1)C2)c1ccncc1	-	-	-	25	-
OC(COc1ccc(Cl)cc1)CN1CCC(Cc2ccccc2)CC1 (configuration not stated)	-	-	-	-	-
Cc1cccc(C(=O)NC2CCN(CC(=O)NCc3ccccc3F)CC2)c1	-	-	-	-	-
COc1cc(/C=C2\SC(=Nc3ccccc3)NC2=O)cc(Cl)c1O	-	-	-	-	-
CCC(C)NC(=O)CCNS(=O)(=O)c1ccc(Br)cc1 (configuration not stated)	-	-	-	-	-
O=[N+]([O-])c1ccc(O)c(-c2cc(C(F)(F)F)nc(-c3ccccc3)n2)c1	-	-	-	100	-
COC(=O)c1cc(OC)nc2ccc(Br)cc12	-	-	-	-	-
Cn1c(=O)n(CCO)c(=O)c2c1nc(Br)n2Cc1ccccc1	-	-	-	-	-
O=C(CN1CCC(C(O)(c2ccccc2)c2ccccc2)CC1)Nc1ccccc1	-	-	-	-	-4.8
COc1ccc(/C=C(/C(=O)c2cccs2)N2C=CC=CC2=C(C#N)C#N)cc1	-	-	-5	.	-
CC(C)C[C@H](NC(=O)c1nc[nH]c1C(=O)NCC(=O)OCc1ccccc1)C(=O)OC(C)(C)C	-	-	-15	-	-
CCOC(=O)c1c(CN2CCN(C)CC2)n(C)c2cc(Br)c(OC)cc12	-	-	-	-	-
CCc1c(-c2n[nH]c(=S)n2Cc2ccccc2)csc1C	-	-	-	-	-9.3
S=C(NC1CCCC1)NN1CCOCC1	-	-	-	-	-
CC(C)(C)NCC(=O)N/N=C/c1ccc(OCc2ccccc2)cc1	-	-	-	-	-4.3
Cc1cccc(C)c1NC(=O)c1nc(S(=O)(=O)Cc2ccccc2)ncc1Cl	-	-	-	-	-
CCOc1ccc(/C=C/[N+](=O)[O-])c2ccccc12	-	-	-	-	-8.31
CC[C@]12c3[nH]c4ccc(OC)cc4c3CCN1C(=O)C(CC(=O)NCc1ccc(OC)c(OC)c1)C[C@@H]2C(=O)N1CCN(C(=O)C2CC2)CC1 (some centres not stated)	-	.	.	.	.
COc1ccccc1OCCSc1nc2ccccc2n1CCO	-	-	-	-	-4.26
C#CCN1C=C(C(=O)OCC)C(C)N(Cc2ccccc2I)S1(=O)=O (configuration not stated)	-	.	-5	.	.
CC(=O)Oc1cccc(Nc2ncnc3ccccc23)c1	-	-	-	-	-
